PubChem BioAssay AID2158 (National Center for Advancing Translational Sciences (NCATS), 2009)
“And” between values parts separate entries of the source, which are not always exact repeats. Equal entries are not always repeated. Records with an inconclusive call do not appear. Unmarked numbers belong to inactive results. The source made the active and inactive calls. Calls follow the shape of the dose curve; as a rule, active = well fitted inhibition curve with a large enough effect; inconclusive = small, poorly fitted or top-dose-only effect; inactive = no such curve, though single readings can be large or run the other way.

Molecular target: Cruzipain (Trypanosoma cruzi) (UniProt P25779)
Sequence (P25779 123-467 limits assumed): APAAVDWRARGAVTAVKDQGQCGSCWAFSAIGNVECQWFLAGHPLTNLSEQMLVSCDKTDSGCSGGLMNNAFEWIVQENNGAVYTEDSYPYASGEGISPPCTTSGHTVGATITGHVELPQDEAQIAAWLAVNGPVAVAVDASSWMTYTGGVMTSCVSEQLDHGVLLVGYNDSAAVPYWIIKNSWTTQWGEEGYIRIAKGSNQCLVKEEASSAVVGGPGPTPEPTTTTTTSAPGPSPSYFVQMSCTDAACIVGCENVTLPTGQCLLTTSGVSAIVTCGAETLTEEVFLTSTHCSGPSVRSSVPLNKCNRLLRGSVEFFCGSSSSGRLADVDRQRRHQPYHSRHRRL
Experiment: Confirmation qHTS Assay for Inhibitors of Cruzain; also: nearly all actives have a fitted effect of over 40% in size;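 as to activity change, negative = inhibition: plate controls were uninhibited enzyme control for no effect and buffer wells lacking enzyme for full effect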
Details: purified cruzain, Z-FR-AMC fluorescence, 0.01% Triton
Summary of the method: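 Reaction progress from the 60 s rise in AMC fluorescence (ex 360, em 450 nm) after adding 2 uM Z-FR-AMC. Before this, 1.5 nM cruzain sat 15 min at room temperature with compound in pH 5.5 acetate buffer with 5 mM DTT and 0.01% Triton X-100.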
Potency is read from the fitted curve at half-maximal effect.

Compound | Potency | activity change, negative = inhibition
COC(=O)Sc1nc(N2CCOCC2)c2c(c1C#N)CC(C)(C)OC2 | 14.1 µM (active) | 
COc1cc(OC)c(-c2nn3c(-c4n[nH]c5c4CCC5)nnc3s2)cc1OC |  | -3.44% and -1.31%
O=C(NCCCO)c1ccc2nc(-c3ccco3)c(-c3ccco3)nc2c1 | 12.6 µM (active) | 
Cc1ccccc1OCC(=O)NCC(=O)OCC(=O)c1ccc2ccccc2c1 | 14.1 µM (active) | 
COc1ccc(C(=O)COC(=O)CNC(=O)C2CCCCC2)c(OC)c1 | 14.1 µM (active) | 
N#Cc1nc(-c2cccs2)oc1N1CCOCC1 |  | -30.8%
O=C(Nc1cc(C(F)(F)F)ccc1Cl)[C@H](O)CCc1ccccc1 |  | -26.3%
C=CCn1c(SCC(=O)Nc2cc3oc4ccccc4c3cc2OC)nnc1-c1cnccn1 |  | -11.8%
CCN(CC)c1nc(C#N)nc(N2CCOCC2)n1 | 8.91 µM (active) | 
CCc1ccc2[nH]c(=O)c(CN(Cc3ccccc3)Cc3nnnn3Cc3ccccc3)cc2c1 |  | -20%
O=C(NNC(=O)c1nc2ccccc2[nH]1)OCc1ccccc1 |  | -7.65%
CCOc1ccc(-c2csc(NC(=O)c3ccc(S(=O)(=O)N4CCc5ccccc5C4)cc3)n2)cc1 |  | -11%
CCOC(=O)CNc1nc(C#N)nc(N2CCOCC2)n1 | 4.47 µM (active) and 6.31 µM (active) | 
CCOc1ccc(C(=O)COC(=O)CNC(=O)C2CCCCC2)cc1 | 3.16 µM (active) | 
Cn1nc(-c2ccc(Cl)cc2)nc2c(=O)n(C)c(=O)nc1-2 | 0.891 µM (active) | 
CN(C)CCCNS(=O)(=O)c1ccc(N2CCC(c3ccc(Cl)cc3)=N2)cc1 |  | -28.4%
O=C(NCc1ccc2c(c1)OCO2)c1ccc2c(c1)N(Cc1cccc(Cl)c1)C(=O)c1ccccc1S2 |  | 3.57%
COc1ccccc1OCCn1c(CCNC(=O)C2CCCCC2)nc2ccccc21 | 1.41 µM (active) | 
O=C(CNC(=O)C1CCCCCC1)OC(C(=O)Nc1cc(C(F)(F)F)ccc1Cl)c1ccccc1 (centres undefined) | 7.08 µM (active) | 

Compound | Potency | activity change, negative = inhibition
Cc1ccc(S(=O)(=O)NC(N)=NCCC[C@@H](N)C(=O)Nc2cc(C(F)(F)F)ccc2Cl)cc1 |  | -17.2%
O=C(NCCc1nc2ccccc2n1CCCOc1ccccc1)C1CCCCC1 | 2.24 µM (active) | 
OCCN(CCO)c1ccc(C(c2ccccc2Cl)c2ccc(N(CCO)CCO)cc2Cl)c(Cl)c1 |  | -15.5%
CC(=O)c1nnn(-c2nc(C#N)nc(N3CCOCC3)n2)c1C |  | 4.76%
COc1ccc(OCCCn2c(CCNC(=O)C3CCCCC3)nc3ccccc32)cc1 | 1.41 µM (active) | 
O=C(CNC(=O)c1ccc([N+](=O)[O-])cc1)OC(C(=O)Nc1cc(C(F)(F)F)ccc1Cl)c1ccccc1 (centres undefined) | 12.6 µM (active) | 
O=C(CNC(=O)c1ccc2n[nH]nc2c1)OC(C(=O)Nc1cc(C(F)(F)F)ccc1Cl)c1ccccc1 (centres undefined) | 14.1 µM (active) | 
CNc1oc(Cc2ccccc2)nc1S(=O)(=O)c1ccc(Cl)cc1 | 25.1 µM (active) | 
N#Cc1nc(N)nc(N2CCCCC2)n1 | 7.94 µM (active) | 
Cc1cccc(Nc2nc(C#N)nc(NC3CCCC3)n2)c1 | 0.126 µM (active) | 
O=C(NCc1nnc(C(=O)Nc2ccc(C(F)(F)F)cc2Cl)o1)c1ccccc1 |  | -7.13%
Cc1ccc2[nH]c(=O)c(CN(Cc3ccco3)Cc3nnnn3Cc3ccco3)cc2c1 |  | -6.56%
O=C(CNC(=O)c1ccccc1)OC(C(=O)Nc1ccc2c(c1)OCO2)c1ccccc1 (centres undefined) | 8.91 µM (active) | 
CC(C)(C)OC(=O)NCC(=O)NNC(=O)C(C(=O)OCc1ccccc1)c1ccccc1 (centres undefined) |  | -3.79%
O=C(CNC(=O)C1CCCCC1)OCC(=O)c1ccc2c(c1)CCC2 | 6.31 µM (active) | 
O=c1oc2ccccc2cc1-c1csc(Cc2nc(-c3ccc(Br)cc3)cs2)n1 |  | 1.72%
CC/C=C1/N=C2C(=O)N(C)C(=O)N=C2N(C)N1 | 0.631 µM (active) | 
COc1cc(Cl)c(C)cc1NC(=O)C(OC(=O)CNC(=O)c1ccccc1)c1ccccc1 (centres undefined) | 31.6 µM (active) | 
O=C(NCCCc1nc2ccccc2n1CCCOc1ccccc1)C1CCCCC1 |  | -12.3%
